These results are taken from PubChem BioAssay AID1578 (Sanford-Burnham Center for Chemical Genomics, 2009).

A word on the inhibition: it is the change of the read-out against control, counted positive when it falls.

Screen size: about 290,000 compounds; about 3,000 (1%) were called active. For the sample, actives were picked, then their nearest neighbours and some compounds at random. A number with no mark means an inactive call. No stated cut-off is given here; in the data, active means inhibition mostly above about 36% (no sharp cut-off); inactive means mostly below about 34%.

The assay in a line: inhibition of NOD1-driven NF-kB reporter – cell-based, luminescence, uHTS, primary screen (AID 1578).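 Further: HEK-293T reporter cells stimulated with the NOD1 agonist gamma-tri-DAP.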 The note with it: NOD1-driven NF-kB luciferase reporter cells, at 4 µM, stronger effect = higher value. For orientation: Reporter assays use an easily measured gene product as a stand-in for the process of interest.
As for `CC(=O)Nc1ccc(NC(=O)COC(=O)/C(=C/c2ccccc2)n2nnnc2C)cc1`, the inhibition is -15.3%.

With `Clc1ccc(-n2ncc3c(N4CCCCCC4)ncnc32)cc1`, the inhibition is 78.4% (active).

As for `Cc1cccc(NC(=O)CCCN2C(=O)C(c3ccccc3)Oc3cccnc32)c1C` (stereo not drawn), the inhibition was 42.2% (active).

In the case of `O=Nc1ccc(O)c2ncccc12`, the inhibition was 19.6%.

On to `O=C(NNC1=Nc2cccc3cccc1c23)c1ccc(Br)cc1`, for which the inhibition is 85.4% (active).

Turning to `CCCNC(=O)c1ccc(S(=O)(=O)c2ccc(OC)cc2)c([N+](=O)[O-])c1`, the inhibition is 63.9% (active).

With `CN1CCC(OC(=O)c2ccco2)CC1`, the inhibition was -32.4%.

For the molecule `Oc1ccc(-c2cn3ccccc3n2)cc1O`, the inhibition was 1.7%.

As for `CCOc1ccccc1NC(=O)c1ccc(CN2CCc3ccccc3C2)cc1`, the inhibition is 25.2%.

On to `CC(C)(C)N=C1NN=C(c2cc3ccccc3o2)CS1`, for which the inhibition is -38.4%.

Consider `CCOc1ccc(C(=O)Nc2nnc(S(=O)(=O)Nc3ccccc3C)s2)cc1`, for which the inhibition is -17.1%.

As to `Nc1cc(=O)[nH]n1C1CCN(c2ccccc2)CC1`, the inhibition was -4%.

Turning to `Nc1nc(-c2ccccc2)c(N=Nc2ccc(Cl)cc2)s1`, the inhibition is 14.5%.

Take `O=C(NC1=NCCS1)C1COc2ccccc2O1` (stereo not drawn): the inhibition is 82.7% (active).

With `N/C(=N\OCc1ccc([N+](=O)[O-])cc1)c1ccncc1`, the inhibition is -27.7%.

With `Cc1ccccc1OCC(=O)N/N=C/c1c(C)nn(-c2ccccc2)c1Cl`, the inhibition is -26.9%.

Consider `CCCCCCCN(C(=O)CCl)c1cccc(C)c1`, for which the inhibition is 57.4% (active).

For the molecule `COc1cc(/C=N/NS(=O)(=O)c2ccc(C)cc2)ccc1OCc1ccc(C(=O)O)cc1`, the inhibition is 18.4%.

Take `Cn1c(/C(C#N)=C(\O)c2ccc(Cl)s2)nc2ccccc21`: the inhibition was 11.7%.

As to `O=C(NCCCNC(=O)c1c(F)cccc1F)c1c(F)cccc1F`, the inhibition is 1.4%.

For `COc1ccc(S(=O)(=O)Cc2ccc(C(=O)NCc3ccc(C)cc3)o2)cc1`, the inhibition is -23.8%.

Consider `COC(=O)C1=C(C)NC(=O)NC1c1cn(-c2ccccc2)nc1-c1cccs1` (stereo not drawn), for which the inhibition was -21.3%.

Regarding `CCN(CC)C(=O)Oc1ccc2ccccc2c1Cl`, the inhibition is -86.7%.

On to `O=C(Cc1ccccc1)NCC(=O)N1CCN(c2ccccc2)CC1`, for which the inhibition is -14.1%.

As to `O=C(c1ccccc1)N1CCN2C(=O)c3ccccc3C12c1ccc(Cl)cc1` (stereo not drawn), the inhibition was -44.9%.

For `COc1ccc(NC(=O)N2c3ccccc3CC2C)cc1OC` (stereo not drawn), the inhibition was -26.9%.

With `CC(C)OC1(c2ccccc2)OC(=O)c2ccccc21` (stereo not drawn), the inhibition is 13.3%.

Take `O=C1C2C3C=CC(CO)(O3)C2C(=O)N1c1ccc(-c2ccccc2)cc1` (stereo not drawn): the inhibition was 35.6%.

Consider `Oc1ccc(Br)cc1C=Nc1ccc2c3c(cccc13)CC2`, for which the inhibition was 101% (active).

For `COc1ccccc1CNC(=O)Cn1nnnc1CN(C)C(C)C`, the inhibition was -103%.

Turning to `COc1ccc(NC(=O)c2nnn(CC(=O)Nc3ccc4c(c3)OCO4)c2N)c(OC)c1`, the inhibition was -46.4%.

On to `CS(=O)(=O)c1sc(C#N)c2c1C(=O)CC(c1ccccc1)C2` (stereo not drawn), for which the inhibition was 43.9% (active).

`COc1cccc2c1OCC(C(=O)O)C2` (stereo not drawn): the inhibition was -26.7%.

In the case of `COc1cc(Br)c(CC(=O)O)cc1OC`, the inhibition was 4%.

`CC(C)CCNC(=O)c1nn(Cc2ccccc2)c(=O)c2ccccc12`: the inhibition was -6.4%.

On to `Cc1cccc(C)c1NC(=O)C(C)N1CCCC1` (stereo not drawn), for which the inhibition is 5.2%.

With `O=C(Nc1cccnc1)Nc1ccccc1Cl`, the inhibition is -8.9%.

Take `COc1ccc(-c2nc(N3CCCC3)[nH]c(=O)c2C#N)cc1`: the inhibition was -42.4%.

On to `CCCNC(=O)c1ccc(-c2nc3ccccc3s2)s1`, for which the inhibition is -50.1%.

As to `Cn1c(=O)c([N+](=O)[O-])c(Cl)c2ccccc21`, the inhibition was -31.4%.

Consider `O=C(CCCOc1ccccc1)Nc1nncs1`, for which the inhibition is 2.6%.

As for `CCN(CC)CC(=O)Nc1cccc(S(=O)(=O)N2CCCC2)c1`, the inhibition was -15.1%.

For the molecule `C=C(C)CN(CC)C(=O)c1ccc(OC2CCN(S(=O)(=O)N(C)C)CC2)cc1`, the inhibition was 59.3% (active).

Regarding `O=S(=O)(Nc1cccc(-c2cn3cccnc3n2)c1)c1ccc(F)cc1`, the inhibition was -1.4%.

For the molecule `CSC1=C(C#N)C(c2ccccc2Cl)C(C(=O)c2cccs2)C(O)(C(F)(F)F)N1` (stereo not drawn), the inhibition is -8.1%.

As to `CCCCNC(=O)CCn1c(=O)c2ccccc2n(CC(=O)N2CC(C)CC(C)C2)c1=O` (stereo not drawn), the inhibition is 21.3%.

Regarding `Cc1ccc(COc2ccc(-c3nnco3)cc2)cc1`, the inhibition was -12.2%.

As for `COc1ccc2nc(NC(C)=O)sc2c1`, the inhibition is -12.9%.

Regarding `Cc1ccc(CNC(=O)C2CC3Cn4c(nc5cc(C)c(C)cc54)C3N2C)o1` (stereo not drawn), the inhibition is -2.6%.

In the case of `COc1ccc(-c2nnc(SC(=O)N3c4ccccc4Sc4ccccc43)o2)cc1`, the inhibition was 65.2% (active).

For the molecule `O=C1/C(=C/c2cccc([N+](=O)[O-])c2)CSc2ccc(Cl)cc21`, the inhibition was -12%.

As to `COC(CN(C(=O)CCl)C(C(=O)NC1CCCCC1)c1ccc(C)cc1)OC` (stereo not drawn), the inhibition was 68.9%.

Turning to `N/C(=N\O)c1cccc(CS(=O)(=O)c2ccccn2)c1`, the inhibition was -7.5%.

For `COc1ccc(C(=O)NCS(=O)(=O)c2ccc(C)cc2)cc1`, the inhibition was 7.7%.

`COc1cc(SC)ccc1C(=O)Nc1cccc(C)n1`: the inhibition was -70%.

As for `Cc1cc(=O)oc2cc(NC(=O)c3ccccc3OC(F)F)ccc12`, the inhibition was -62.7%.

Consider `CCn1nc(C)c(Br)c1Nc1ccc(Br)cc1`, for which the inhibition is 7.5%.

As for `Cc1cc(C(=O)CSc2nncn2C)c(C)n1-c1ccccc1`, the inhibition was -35.2%.

In the case of `OCCN1CCN(Cc2cc(Cl)c3cccnc3c2O)CC1`, the inhibition was 26.4%.

For the molecule `Fc1ccccc1/C=C1\CCCC2=C1Nc1ncnn1C2c1ccccc1F` (stereo not drawn), the inhibition is 91% (active).

Turning to `COCC1CCN(C(=O)c2cc(COc3ccccc3SC)on2)C1` (stereo not drawn), the inhibition was -17.6%.

Consider `Cn1cc([N+](=O)[O-])c(C(=O)Nc2nccs2)n1`, for which the inhibition was -14.6%.

As to `COc1ccc2nc(C)cc(Sc3nc4ccccc4s3)c2c1`, the inhibition was 47.7% (active).
